Source: PubChem (National Center for Advancing Translational Sciences (NCATS))
Compounds with a hit are over-represented: about 22% of the library has one in this group of screens.
Shiga inhibitor: A qHTS for Small Molecule Inhibitors of Shiga Toxin. inhibition, % at 38.7 µM. 9.2% of 290,000 active. Vero cells, Shiga toxin protein synthesis inhibition reporter; in the data active = inhibition mostly above about 28%, no sharp cut-off; inactive = mostly below about 43%; also: 0% is about no effect
LmPK inh: qHTS Assay for Inhibitors of Leishmania Mexicana Pyruvate Kinase (LmPK). 0.37% of 290,000 active. Q27686. Potency, µM (highest dose often 57.5 µM), for inactives: top-dose activity change, negative = inhibition, usual class: inhibitors. AID 1721, 2009. purified LmPK, Kinase-Glo ATP luminescence, 1 h; also: potency is read from the fitted curve at half-maximal effect; % is scaled to controls: 0 for no effect and ±100 for the full control effect
Target sequence (Q27686 whole entry, looked up): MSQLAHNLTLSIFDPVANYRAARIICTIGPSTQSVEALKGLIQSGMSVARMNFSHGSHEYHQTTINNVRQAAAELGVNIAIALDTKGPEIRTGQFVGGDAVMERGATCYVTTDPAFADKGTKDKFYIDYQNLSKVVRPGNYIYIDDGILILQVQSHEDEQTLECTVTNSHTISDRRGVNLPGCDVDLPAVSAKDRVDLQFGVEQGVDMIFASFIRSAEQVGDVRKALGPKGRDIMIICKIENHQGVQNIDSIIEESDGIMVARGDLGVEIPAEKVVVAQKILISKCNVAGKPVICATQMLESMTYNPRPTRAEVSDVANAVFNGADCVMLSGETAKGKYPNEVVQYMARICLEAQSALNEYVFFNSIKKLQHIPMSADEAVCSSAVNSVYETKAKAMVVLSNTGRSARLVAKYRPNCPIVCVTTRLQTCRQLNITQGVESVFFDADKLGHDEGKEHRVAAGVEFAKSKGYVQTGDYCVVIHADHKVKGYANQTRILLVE
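Kinase-Glo luminescence read after 1 h RT reaction of 0.1 nM LmPK with 0.5 mM PEP and 0.1 mM ADP. Activity scaled between uninhibited and enzyme-free controls.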
Pf growth 48h: Primary qHTS for delayed death inhibitors of the malarial parasite plastid, 48 hour incubation; P. falciparum luciferase growth in erythrocytes, 48 h; 5.9% of 310,000 active; AID 504832, 2011; Potency, µM (top dose mostly 28.7 µM), without a hit: at the highest dose activity change, negative = inhibition, most hits filed as inhibitors; also: potency is read from the fitted curve at half-maximal effect; % is scaled to controls: 0 for no effect and ±100 for the full control effect
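Compounds are pin-transferred into medium, infected erythrocytes (2% hematocrit, 0.1% parasitemia final) are added, and plates sit one parasite generation at 37 C in 5% CO2. Detection reagent is then added and luminescence measured.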
Cycloheximide cs: Cycloheximide Counterscreen for Small Molecule Inhibitors of Shiga Toxin. cell reporter, cycloheximide protein synthesis inhibition counterscreen. max response, %. 12% of 300,000 active. AID 2314, 2010; in the data active = max response mostly above about 13%, no sharp cut-off; inactive = mostly below about 14%; also: read at 38.3 µM for the half of the compounds with a filed dose; 0% is about no effect
Pf growth 96h: Primary qHTS for delayed death inhibitors of the malarial parasite plastid, 96 hour incubation | P. falciparum luciferase reporter growth, 96 h | Potency, µM (doses to about 28.7 µM), for inactives: top-dose activity change, negative = inhibition, most hits filed as inhibitors | 6.9% of 320,000 active; also: potency is read from the fitted curve at half-maximal effect; % is scaled to controls: 0 for no effect and ±100 for the full control effect
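Cell-based qHTS: luciferase-tagged P. falciparum in erythrocytes (2% hematocrit, 0.05% parasitemia final) incubated with compounds for 96 hours, 37 C, 5% CO2; luciferase detection reagent then added and luminescence measured.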
Active calls of the source: *; ? = inconclusive; . = no result given; + = active, no number; ! = not active in a repeat. Unless noted, calls follow the shape of the dose curve; as a rule, active = well fitted inhibition curve with a large enough effect; inconclusive = small, poorly fitted or top-dose-only effect, or another doubt; inactive = no such curve, though single readings can be large or run the other way.

SMILES	Shiga inhibitor	LmPK inh	Pf growth 48h	Cycloheximide cs	Pf growth 96h
CCN(CC)S(=O)(=O)c1ccc(NC(=O)CC(NC(C)=O)c2ccccc2)cc1 (centres undefined)	-9	6%	-20%	-7	.
Cc1nc(SCC(=O)Nc2ccccc2Cl)c2c(C)c(C)sc2n1	.	.	5.2µM*	.	?
COc1cccc(C(=O)Nc2ccc(NC(=O)C3CC3)cn2)c1	70*	?	152%	29*	8.3µM*
CCO[C@@H]1OC(C(=O)NC2CC2)=C[C@H](c2ccc(C(F)(F)F)cc2)[C@H]1CCCO	-12	5%	-23%	0	-26%
Cc1c(Br)c([N+](=O)[O-])nn1CC(=O)Nc1ccc2nc3n(c(=O)c2c1)CCCC3	1	0%	2%	1	-25%
O=c1cc(Nc2ccc3c(c2)OCCO3)[nH]c(=O)n1-c1ccc(Cl)cc1	12	0%	3%	9	2%
COc1ccc(S(=O)(=O)NNC(=O)c2csc(-n3nc(C)cc3C(F)(F)F)n2)cc1	33	0%	-6%	-3	.
O=C(Nc1ccc2c(c1)OCCO2)c1ccc(Cl)cc1Cl	.	2%	209%	24*	?
CC(C)c1ccc(/C=C/C(=O)N2CCCCCC2)cc1	31	-3%	77%	21*	101%
COc1ccc2sc(NCc3ccccc3)nc2c1	146*	-5%	181%	48*	184%
N=c1c2c(-c3ccccc3)c(-c3ccccc3)n(Cc3ccco3)c2ncn1CCCO	-3	13%	?	-5	13µM*
CCOC(=O)c1ccc(N/C=C2/CCCC(C)C2=O)cc1 (centres undefined)	52*	-5%	.	57*	-30%
CCOC(=O)N1CCN(S(=O)(=O)c2c(C)nc3sccn3c2=O)CC1	-6	-5%	6%	-3	?
CCCNc1c(NC(=O)c2cccs2)c(=O)oc2ccccc12	11	5%	-7%	-2	8%
COc1ccc(/C=N/c2oc(-c3ccccc3)cc2C#N)cc1OC	62*	-2%	-12%	23*	22%
O=[N+]([O-])c1cccc2ccc(/C=C/c3ccc(Cl)cc3)nc12	137*	-1%	6%	45*	?
O=C(Nc1nnc(CC(=O)N2CCOCC2)s1)C1COc2ccccc2O1 (centres undefined)	-10	-1%	6%	-7	4%
O=C(Nc1ccccc1)c1ccc(Br)o1	+!	-23%	101%	44*	72%
O=S1(=O)CCC(NC(=S)Nc2ccc3ccccc3c2)C1 (centres undefined)	43*	3%	43%	27*	27%
CC1Oc2ccccc2N(CC(=O)NCc2ccccc2)C1=O (centres undefined)	105*	-28%	185%	31*	?
O=C(c1ccccc1)c1cccs1	33	-2%	52%	6	-16%
CCc1cccc2sc(N3CCN(C(=O)c4ccc([N+](=O)[O-])o4)CC3)nc12	.	.	0.66µM*	.	0.52µM*
CCOC(=O)c1cnc(-c2ccccc2)nc1C(F)(F)F	74*	-1%	0%	52*	-2%
Cn1c(CNC(=O)OC(C)(C)C)nnc1SCC(=O)N1CCOCC1	-2	1%	34%	1	42%
CN(CCCNC(=O)CSc1cc(=O)n(C)c2cc(Cl)ccc12)Cc1ccccc1	-8	2%	-6%	8	21%
SMILES	Shiga inhibitor	LmPK inh	Pf growth 48h	Cycloheximide cs	Pf growth 96h
CO/N=C(/CNC(=O)c1ccc(F)cc1)c1ccc(Cl)cc1	-15	4%	-5%	2	3%
CCOC(=O)c1c(S(=O)(=O)Nc2ccc(C)c(F)c2)c(C)n(C)c1C	1	-10%	12%	-1	9.3µM*
COc1ccc(C(CNC(=O)c2oc3ccc(F)cc3c2C)N2CCCCC2)cc1 (centres undefined)	-2	-2%	?	-4	18%
CC(C)c1ccc(O)c(NC(=S)NC(=O)c2ccc3c(c2)OCO3)c1	99*	1%	?	53*	?
CCOC(=O)C1CCN(C(=O)CCn2c(=O)c3cccn3c3cccnc32)CC1	7	-8%	?	-8	?
CN(C)S(=O)(=O)c1cccc(NC(=S)N/N=C/C2CC=CCC2)c1 (centres undefined)	-3	-10%	-154%	9	?
COc1ccc2c(c1)C(=O)[C@@H](O)[C@H](c1ccc(OC)c(Br)c1)O2	43*	4%	3.7µM*	18*	3.3µM*
COc1ccc(-c2noc(C3CCCN(C(=O)c4cccs4)C3)n2)cc1 (centres undefined)	55	5%	3%	18	.
Cc1cc(C)c2nc(N3CCCC(C(=O)NCCN4CCOCC4)C3)sc2c1 (centres undefined)	46*	-1%	29%	36*	18%
O=C(Nc1ccccc1-c1ccccc1)C1CCCN(c2ncccn2)C1 (centres undefined)	-2	1%	10%	3	?
NC(=O)C1CCN(c2ncnc3c2c(-c2ccccc2)cn3-c2ccccc2)CC1	-17	6%	.	-6	10µM*
CC(=O)Nc1ccc(-c2cc(-c3ccccc3)nc(-c3ccccc3)n2)cc1	-4	2%	?	5	1.3µM*
Cc1cc(NC(=O)C(C)SCC(=O)N(C)Cc2ccccc2F)no1 (centres undefined)	.	.	-29%	.	?
Nn1c(SCC(=O)Nc2ccc(S(N)(=O)=O)cc2)nnc1-c1ccco1	-10	-3%	-19%	-4	13µM*
CCN(C(=O)c1ccco1)C1C2CC3CC(C2)CC1C3 (centres undefined)	-4	-2%	-14%	-4	0%
CC(C)CC(NC(=O)C(NC(=O)OC(C)(C)C)C(C)C)C(=O)NC(CCC(=O)OCc1ccccc1)C(N)=O (centres undefined)	18	-15%	1.9µM*	-1	?
Cc1ccc(NC(=O)c2ccccc2)cc1	109*	?	104%	33*	3%
COc1ccccc1-c1cc(C(=O)NC2CCN(C)CC2)c2ccc(Cl)c(C)c2n1	13	-5%	9.3µM*	-3	?
COc1cc(OC)c(NC(=O)/C=C/C(=O)O)cc1Cl	-6	5%	?	2	?
O=C(COc1ccccc1Cl)Nc1ccccc1C(=O)N1CCOCC1	29	4%	15%	18*	?
O=C(Nc1nccs1)c1cc(-c2ccco2)nc2ccccc12	-4	0%	9%	-1	23%
Oc1c(Cl)cc(Cl)cc1C=Nc1cc(C(F)(F)F)ccc1N1CCc2ccccc2C1	81*	16µM*	71%	52*	-101%
O=c1c2c(nc3n1CCS3)c1cc(F)ccc1n2Cc1cc(=O)n2cc(Cl)ccc2n1	13	2%	?	-4	1.9µM*
CCC(C)(C(=O)NC1CCCCC1)N(C(=O)Cc1cccs1)c1ccccc1 (centres undefined)	-14	1%	-17%	-2	57%
CC(=O)Nc1ccc2c(c1)CCCC2=O	35	-4%	52%	16*	34%
